# Active and inactive are the calls of the source. How the source made its calls: active means hit-call score of the fitted dose curve at least 0.9, where 1 is the maximum; inactive means score below 0.9.
# Test: ATG_SREBP_CIS: Attagene CIS-FACTORIAL HepG2 Assay for human Sterol Regulatory Element Binding (SREBP) (AID 2282962)
# Conditions: HepG2 Attagene cis-factorial SREBP reporter, mRNA; actives raise or lower the signal
# Description: ATG_CIS is a cell-based, multiplexed-readout assay that uses HepG2, a human liver cell line, with measurements taken at 24 hours after chemical dosing in a 24-well plate.ATG_SREBP_CIS is one of 52 assay component(s) measured or calculated from the ATG_CIS assay. It is designed to make measurements of mRNA induction, a form of inducible reporter, as detected with fluorescence intensity signals by Reverse transcription polymerase chain reaction (RT-PCR) and Capillary electrophoresis technology.Data from the assay component ATG_SREBP_CIS was analyzed into 1 assay endpoint. This assay endpoint, ATG_SREBP_CIS, was analyzed with bidirectional fitting relative to DMSO as the negative control and baseline of activity. Using a type of inducible reporter, measures of mRNA for gain or loss-of-signal activity can be used to understand the reporter gene at the transcription factor-level as they relate to the gene SREBF1. Furthermore, this assay endpoint can be referred to as a primary readout, because this assay has produced multiple assay endpoints where this one serves a reporter gene function. To generalize the intended target to other relatable targets, this assay endpoint is annotated to the dna binding intended target family, where the subfamily is basic helix-loop-helix leucine zipper.
# Human liver HepG2 cells are transiently transfected with multiple reporter transcription units (MRTUs) in 6-well plates using FuGene 6 reagent (Roche; 3 ml FuGene/1 mg DNA). The MRTU constructs are regulated by a cis-regulating element (promoter). […] A major difference between the CIS and TRANS system is that in CIS activities of endogenous TFs are measured, whereas the TRANS assay evaluates changes in activities of exogenous, chimeric NR-Gal4 proteins. […] At the end of 24 hour incubation, total RNA was isolated using TriZol reagent (Invitrogen). The isolated RNA is then reverse-transcribed using oligo(dT) primer and Mo-MLV reverse transcriptase (Invitrogen) with DNAse I (Ambion) treatment for 30 min. The one-tenth of the produced cDNA was amplified by PCR using Taq DNA polymerase (Invitrogen) and two reporter sequence-specific primers. The PCR products were fluorescently labeled by primer extension with 6-arboxyfluorescein (6-FAM) 5'-labeled reporter sequence-specific primer (2 min at 95 C, 20 s at 68 C and 10 min at 72 C) and these products were digested with 5U of HpaI (New England Biolabs) for 2h at 37 C. The fragments were purified using Qiaquick PCR columns (Qiagen), analyzed on an ABI 3130xL genetic analyzer (Applied Biosystems) with peak positions identified by using a set of X-rhodamine (ROX)-labeled MapMarker1000 molecular weight standards (BioVentures). The raw capillary electrophoresis data was processed using Attagraph software (Attagene).
SMILES,outcome,AC50
Cn1cccc1,inactive,–
COC(OC)(C(=O)c1ccccc1)c1ccccc1,inactive,–
[Cl][Eu]([Cl])[Cl],inactive,–
CC1=C(O)C(=O)C(C)O1 (stereo not given),inactive,–
CN1CCN(C)CC1,inactive,–
COc1cc(C)ccc1O,inactive,–
CC=C(C)C=CC=C(C)C,inactive,–
CCOC(=O)[C@H](O)[C@@H](O)C(=O)OCC,inactive,–
CC(C)[N+](C)(CCOC(=O)C1c2ccccc2Oc2ccccc21)C(C)C,inactive,–
CC1(C)C(=O)N(CO)C(=O)N1CO,inactive,–
O=C(Oc1ccccc1)c1ccccc1O,inactive,–
CCCCOCC(C)O (stereo not given),inactive,–
Cc1cc(C)n(CO)n1,inactive,–
COc1ccc(-c2coc3cc(O)cc(O)c3c2=O)cc1,inactive,–
Oc1ccccc1Cc1ccccc1O,–,64.5 µM (active)
CCCCCCCCCCCC(=O)N(C)CC(=O)O,inactive,–
COC(=O)c1ccc(C(=O)OC)c(C(=O)OC)c1,inactive,–
CC(=O)OCC=C(C)C,inactive,–
CC(C)OC(=O)c1ccccc1,inactive,–
CCCCC(CC)COC(=O)/C=C/c1ccc(OC)cc1 (stereo not given),inactive,–

SMILES,outcome,AC50
Oc1c(Cl)cc(Cl)c(Cl)c1Cl,inactive,–
CCc1cccc(C)c1N,inactive,–
CCCCCCCCC(CO)CCCCCC (stereo not given),inactive,–
CCOC(=O)OC(=O)OCC,inactive,–
CC1(C)[C@@H]2CC[C@@]1(C)C(=O)C2,inactive,–
CCCCCCCC(=O)OCC(COC(=O)CCCCCCC)OC(=O)CCCCCCC,inactive,–
CC(C)c1cccc(C(C)C)c1N,inactive,–
O=C(O)/C=C/c1ccccc1,inactive,–
CCCCCCOc1ccc(N)cc1,inactive,–
CCCCCCOC(=O)CCCCC(=O)OCCCCCC,inactive,–
CCCCCCCC(=O)OCC,inactive,–
C=CC(=O)NCOCCCC,inactive,–
O=c1c(O)c(-c2ccc(O)cc2O)oc2cc(O)cc(O)c12,inactive,–
CC(=O)CCC1=C(C)CCCC1(C)C,inactive,–
CCCCC(C=O)CC (stereo not given),inactive,–
CC(=O)/C=C/C1C(C)=CCCC1(C)C (stereo not given),inactive,–
Cc1cccc(C(C)(C)C)c1O,inactive,–
C[N+](C)(C)CCCNS(=O)(=O)C(F)(F)C(F)(F)C(F)(F)C(F)(F)C(F)(F)C(F)(F)C(F)(F)C(F)(F)F,inactive,–
c1ccc(Nc2cccc3ccccc23)cc1,–,60.4 µM (active)
[Cl][Sc]([Cl])[Cl],inactive,–

# Source: PubChem BioAssay (EPA / NIEHS)
